Laboratory results: PubChem BioAssay (Tox21)
Inconclusive results are not listed. Values without a mark were called inactive. Active and inactive are the calls of the source. The call rests on the fitted dose curve.

System: not listed separately
Assay: qHTS assay to identify small molecule agonists or antagonists of the thyroid stimulating hormone receptor (TSHR) signaling pathway - wild type cell line counter screen (AID 1259384)
Details: HEK293 wild type, cAMP HTRF counter-screen; series mostly up to 92.4 µM; cAMP activity change: at the top concentration
Method in brief: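 Wild-type HEK293 cells were plated 18 h at 37 C/5% CO2, pin-dosed with compound plus Ro20-1724 medium, held 30 min at room temperature, then given cAMP-d2 and anti-cAMP-cryptate; fluorescence was read after 1 h. Fifteen concentrations, triplicate.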
On the % scale 0 is the no-effect control and ±100 the full control effect.

| Compound | cAMP activity change |
| --- | --- |
| CC/C=C(\C)C=O | 0.0919% |
| CSc1ccc(O)cc1C | -5.46% |
| O=C(NCc1ncc(C(F)(F)F)cc1Cl)c1c(Cl)cccc1Cl | 3.24% |
| CN1CCN(CCCN2c3ccccc3Sc3ccc(Cl)cc32)CC1 | 2.9% [at 42.5 µM, active compounds read high] |
| Cn1ccnc1 | 3.32% |
| CC(C)C(=O)C(C)C | 3.79% |
| Cc1cc(Br)ccc1NC(=O)CCl | -0.375% |
| N#Cc1nc(Cl)c(Cl)c(Cl)c1Cl | 5.34% |
| COc1cc(/C=C/C(=O)CC(=O)/C=C/c2ccc(O)c(OC)c2)ccc1O | 7.99% |
| N#CCCOCCC#N | -0.283% |
| Nc1ccc(F)c([N+](=O)[O-])c1 | 7.65% |
| C=CC(=O)OCCOC1C2CCC1C1CC=CC12 (stereo not given) | -2.01% [at 18.9 µM, active compounds read high] |
| CC(C=O)c1ccccc1 (stereo not given) | -9.29% |
| C=C[Si](C)(C)Cl | -4.27% [at 8.39 µM, active compounds read high] |
| CCC(C)(C)c1ccc(CC(C)CN2C[C@@H](C)O[C@@H](C)C2)cc1 (stereo not given in full) | -3.12% [at 42.5 µM, active compounds read high] |
| CN1CCN(c2ccccc2/C=C2\SCCN(c3ccc(Cl)c(Cl)c3)C2=O)CC1 | 2.95% |
| Cc1ccc2nc(-c3ccc(N)cc3)sc2c1S(=O)(=O)O | 6.26% [at 42.5 µM, active compounds read high] |
| CC(CC(C)(C)C)CC(C)(C)CC(C)(C)C (stereo not given) | -2.99% [at 42.5 µM, active compounds read high] |
| O=C(O)C[C@H](O)C[C@H](O)/C=C/c1c(C2CC2)nc2ccccc2c1-c1ccc(F)cc1 | -3.96% [at 18.9 µM, active compounds read high] |
| CCN(CC)c1ccc(N=Nc2ccccc2)cc1 | 3.2% |

Biological target: Thyrotropin receptor (Homo sapiens) (UniProt P16473)
Sequence (P16473 whole entry, looked up): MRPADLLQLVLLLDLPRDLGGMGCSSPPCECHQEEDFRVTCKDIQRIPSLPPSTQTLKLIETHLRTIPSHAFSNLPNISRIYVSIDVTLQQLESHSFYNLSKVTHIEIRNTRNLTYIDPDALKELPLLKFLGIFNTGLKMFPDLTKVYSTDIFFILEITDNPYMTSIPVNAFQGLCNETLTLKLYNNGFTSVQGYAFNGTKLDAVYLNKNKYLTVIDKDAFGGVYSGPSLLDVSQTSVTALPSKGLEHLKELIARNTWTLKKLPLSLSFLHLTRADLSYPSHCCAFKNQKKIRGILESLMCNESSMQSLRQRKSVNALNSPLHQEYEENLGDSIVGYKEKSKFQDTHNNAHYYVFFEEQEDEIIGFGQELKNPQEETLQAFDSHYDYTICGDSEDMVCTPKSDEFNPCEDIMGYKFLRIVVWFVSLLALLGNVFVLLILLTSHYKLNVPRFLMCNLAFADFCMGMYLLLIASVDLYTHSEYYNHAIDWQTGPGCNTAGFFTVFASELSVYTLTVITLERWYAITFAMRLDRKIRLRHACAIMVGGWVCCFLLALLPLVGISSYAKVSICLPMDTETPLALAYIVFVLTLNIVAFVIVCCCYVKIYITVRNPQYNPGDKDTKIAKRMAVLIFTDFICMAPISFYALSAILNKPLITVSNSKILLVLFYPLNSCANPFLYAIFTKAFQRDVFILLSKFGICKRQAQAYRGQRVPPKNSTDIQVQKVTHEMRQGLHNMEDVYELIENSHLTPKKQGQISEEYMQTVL
Assay: qHTS assay to identify small molecule antagonists of the thyroid stimulating hormone receptor (TSHR) signaling pathway (AID 1259385); further: nearly all actives have a fitted effect of over 20% in size; further: potency means the concentration at half of the fitted maximal effect
Details: TSHR-HEK293 cAMP HTRF, TSH-stimulated antagonist mode; series mostly up to 92.4 µM; activity change, negative = inhibition: at the top concentration
Method in brief: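 TSHR-HEK293 cells were plated and held 18 h at 37C/5% CO2, then given compound plus Ro20-1724 and stimulated with TSH at 1.5 ng/mL final. After 30 min at room temperature, cAMP was detected with cAMP-d2/anti-cAMP-cryptate (1 h) by fluorescence.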

| Compound | activity change, negative = inhibition | Potency |
| --- | --- | --- |
| CC/C=C(\C)C=O | 8.19% |  |
| O=C(O)CN(CCCN(CC(=O)O)CC(=O)O)CC(=O)O | 1.63% [at 19 µM] |  |
| CSc1ccc(O)cc1C | 5.11% |  |
| O=c1cc[nH]cc1 | 3.7% |  |
| CN1CCN(CCCN2c3ccccc3Sc3ccc(Cl)cc32)CC1 |  | 26.6 µM (active) |
| CCOc1nc(F)cc2nc(S(=O)(=O)Nc3c(Cl)cccc3C(=O)OC)nn12 | 1.04% |  |
| Cn1ccnc1 | 4.54% |  |
| CCCCCCCCCCCCS(=O)(=O)Cl | -1.01% [at 19 µM] |  |
| CCN(CCC#N)c1ccc(N=Nc2ccc([N+](=O)[O-])cc2)cc1 | -1.18% |  |
| CC(C)C(=O)C(C)C | 1.63% |  |
| Cc1cc(Br)ccc1NC(=O)CCl | 2.89% |  |
| N#Cc1nc(Cl)c(Cl)c(Cl)c1Cl | 7.09% |  |
| N#CCCOCCC#N | 4% |  |
| Nc1ccc(F)c([N+](=O)[O-])c1 | 0.0021% |  |
| C=CC(=O)OCCOC1C2CCC1C1CC=CC12 (stereo not given) | 6.1% [at 19 µM] |  |
| CC(C=O)c1ccccc1 (stereo not given) | 9.02% |  |
| CCCC(C)C=O (stereo not given) | 4% |  |
| O=C1OC(=O)c2cc(-c3ccc4c(c3)C(=O)OC4=O)ccc21 | -1.94% |  |
| CCCCCCCCCCCCCCCCCCNC(=O)OC1CCN(C(=O)OC[C@H](COC(=O)N(Cc2cccc[n+]2CC)C(=O)c2ccccc2OC)OC)CC1 |  | 29.8 µM (active) |
| C=C[Si](C)(C)Cl | 0.177% [at 8.39 µM] |  |
| Cc1ccc2nc(-c3ccc(N)cc3)sc2c1S(=O)(=O)O | -11% [at 42.5 µM] |  |
| CC(CC(C)(C)C)CC(C)(C)CC(C)(C)C (stereo not given) | -3.96% [at 42.5 µM] |  |
| O=C(O)C[C@H](O)C[C@H](O)/C=C/c1c(C2CC2)nc2ccccc2c1-c1ccc(F)cc1 | 1.31% [at 19 µM] |  |
| C=Cc1ccncc1 | -0.25% |  |
| CCN(CC)c1ccc(N=Nc2ccccc2)cc1 |  | 68.6 µM (active) |
